# Source: PubChem BioAssay
# FLuc counter = firefly luciferase modulation, counter-screen for miR-21 project; 360,000 compounds, 6.9% hits; AID 588342; Potency, µM (top dose mostly 57.5 µM), inactives show at the highest dose activity change, negative = inhibition, most hits filed as inhibitors; P08659; purified FLuc, Km substrates, luminescence inhibition;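 note: plate controls were vehicle for no effect and reference inhibitor for full effect; nearly all actives have a fitted effect of over 55% in size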
# Target sequence (P08659 whole entry, looked up): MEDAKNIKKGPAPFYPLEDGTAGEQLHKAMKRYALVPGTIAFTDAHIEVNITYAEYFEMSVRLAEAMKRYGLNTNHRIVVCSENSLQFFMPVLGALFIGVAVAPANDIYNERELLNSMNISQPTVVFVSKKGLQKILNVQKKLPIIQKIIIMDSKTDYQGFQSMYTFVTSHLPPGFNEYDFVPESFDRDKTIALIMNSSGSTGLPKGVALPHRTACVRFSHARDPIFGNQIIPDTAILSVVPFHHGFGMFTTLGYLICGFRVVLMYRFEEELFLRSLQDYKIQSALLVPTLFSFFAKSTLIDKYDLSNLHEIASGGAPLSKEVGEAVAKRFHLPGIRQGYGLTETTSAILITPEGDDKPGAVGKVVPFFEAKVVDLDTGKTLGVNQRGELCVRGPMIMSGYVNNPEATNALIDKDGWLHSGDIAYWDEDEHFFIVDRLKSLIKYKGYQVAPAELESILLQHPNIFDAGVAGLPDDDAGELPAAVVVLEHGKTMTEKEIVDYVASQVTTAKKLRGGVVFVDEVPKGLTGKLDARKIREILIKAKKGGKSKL
#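 Biochemical qHTS of compounds, final roughly 60 µM downward over six points, against 10 nM purified firefly luciferase using Km concentrations of substrates (10 uM D-luciferin, 10 uM ATP) in Tris acetate pH 7.5 buffer; luminescence output.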
# SMN2 splice up = enhancers of SMN2 splice variant expression; HEK293 SMN2-luciferase splicing reporter, luminescence, 30-36 h; Potency, µM (doses to about 46.1 µM), inactives show top-dose activity change, positive = activation, actives largely listed as activators; 210,000 compounds, 2.8% hits; AID 1458; note: % of control where 0% means no effect; nearly all actives have a fitted effect of over 55% in size
#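 HEK293 cells carry an SMN2 minigene-luciferase reporter in which exon 7 inclusion puts luciferase in frame. Cells were seeded at 2000 cells/well, attached for 10-12 hours, then exposed to compounds for 30-36 hours at 37C before ONE-Glo luminescence.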
# Rab9 promoter act = activators of Rab9 promoter. Huh7 Rab9 promoter-luciferase reporter, luminescence, 24 h. Potency, µM (top dose mostly 9.22 µM), without a hit: at the top dose activation, negative = inhibition, hits mostly activators. 320,000 compounds, 2.8% hits; note: % of control where 0% means no effect; nearly all actives have a fitted effect of over 60% in size
#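 Stable Rab9-luc Huh7, 1500 cells/well, 2 h settle; cmpd in DMSO, 24 h, 37 °C/5% CO2; luciferase reagent 10 min RT; luminescence.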
# NPC1 prom act = activators of NPC1 promoter; Potency, µM (top dose mostly 9.22 µM), for the others: top-dose activation, actives largely listed as activators; 320,000 compounds, 2.4% hits; Huh7 NPC1 promoter luciferase reporter, 24 h; AID 485313; note: % of control where 0% means no effect; nearly all actives have a fitted effect of over 60% in size
#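 In 1536-well qHTS, Huh7 cells harboring an NPC1 promoter–luciferase construct received compound for 24 h; activation was quantified by luminescence following luciferase reagent addition.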
# KinaseGlo FLuc = Kinase-Glo luciferase inhibition (counter-screen); Potency, µM (series often up to 38.3 µM), without a hit: at the highest dose activity change, negative = inhibition, hits mostly inhibitors; Q27757; Kinase-Glo luciferase, ATP luminescence, 8 min; 200,000 compounds, 0.28% hits; note: % is set by controls: 0 for no effect and ±100 for the full control effect; nearly all actives have a fitted effect of over 60% in size
#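 Compounds were added to a substrate mix at pH 7.2 (50 mM imidazole, 10 uM ATP, within the enzyme's linear range), followed by Kinase-Glo detection reagent; luminescence was measured after 8 minutes at ambient temperature.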
# ELG1 genotox = induces genotoxicity in HEK293T cells with luciferase-tagged ELG1. HEK293T ELG1-luciferase reporter, luminescence, 16 h. Potency, µM (highest dose often 46 µM), without a hit: at the highest dose activity change, positive = activation, hits mostly activators. 330,000 compounds, 1.3% hits. AID 504466; note: % of control where 0% means no effect; nearly all actives have a fitted effect of over 60% in size
#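 HEK293T cells expressing luciferase-tagged ELG1 were treated with compound or DMSO for 16 hr at 37°C. Luciferase activity was then read after 30 min with ONE-Glo at room temperature; rising signal flags genetic stress.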
# * marks the source's active call; other numbers are inactive results; ? = inconclusive; / = no result shown; [ ] = dose if it differs, or a comment. The list is not random: actives were taken first. Their share in the collection is about 7.4%. Calls come from the whole dose curve; as a rule, active = well fitted curve in the direction sought with a large enough effect; inconclusive = small, poorly fitted or top-dose-only effect, or another doubt; inactive = no such curve, though single readings can be large; an effect the other way counts as inactive or inconclusive. Potency is the fitted concentration of half-maximal effect.
SMILES,FLuc counter,SMN2 splice up,Rab9 promoter act,NPC1 prom act,KinaseGlo FLuc,ELG1 genotox
CCOC(=O)CSc1nnc(NC(=O)c2ccco2)s1,-13%,/,-1%,2%,/,0%
COc1ccc(N(Cc2cccs2)C(=O)Nc2cccc(Cl)c2)cc1,-1%,/,/,/,/,/
Cc1ccc(C(=O)Oc2oc(-c3ccco3)nc2C=Nc2ccc(Cl)cc2)cc1,4.8µM*,14µM*,3.2µM*,1.8µM*,-3%,?
N#Cc1ccc(OCC(=O)NC2CCCCCC2)cc1,/,/,/,/,/,1%
Oc1ccc2ccccc2c1C=Nc1ccc(N2CCOCC2)cc1,6µM*,26%,11%,1%,-7%,-5%
Nc1nc2nc(-c3ccccc3)cc(=O)n2[nH]1,12µM*,0%,17%,0%,-6%,-7%
C=CCn1c(SCC(=O)NC(N)=O)nnc1-c1cc2c(s1)CCC(CC)C2 (stereo not drawn),?,-30%,-1%,-4%,2%,-1%
CCSc1ccc(-c2cccc([N+](=O)[O-])c2)nn1,?,?,3.2µM*,?,-1%,?
CSCc1ccc(C(=O)NCc2ccc(F)cc2)cc1,?,13%,1%,-3%,-1%,0%
Cc1ccccc1OCC(=O)O/N=C(\N)Cc1cccs1,12µM*,-24%,1%,13%,0%,-2%
COc1ccc(/C=C2/CCOC2=O)cc1,-18%,-3%,-3%,6%,1%,2%
Cc1ccc(CN=C2Nc3ccccc3CS2)cc1,0.6µM*,7.9µM*,0.45µM*,0.5µM*,-11%,2.6µM*
Cc1ccc(Nc2nc(Cl)nc(NC(C)(C)C)n2)cc1,12µM*,/,21%,?,/,?
CCOCCOC(=O)COc1ccc(N2C(=O)c3ccccc3C2=O)cc1,19µM*,2%,-6%,-7%,-5%,-7%
COC(=O)c1cc(Nc2cc(C)c3ccc(O)cc3n2)cc(C(=O)OC)c1,0%,/,10%,0%,/,5%
NS(=O)(=O)c1ccc(-c2ccc(/C=N/NC(=O)c3ccc([N+](=O)[O-])cc3)o2)cc1,5%,/,2%,2%,/,-3%
CC(=O)N1[C@H](Cc2ccccc2)C=C[C@]1(C)C(=O)O,/,-2%,/,/,0%,/
Cc1ccc(C(=O)Nc2ccc(Oc3ccc(C(=O)O)c(C(=O)O)c3)cc2)cc1C,6µM*,0%,-9%,-1%,-1%,1%
CN(C)c1ccc(C(=O)N/N=C/c2ccccn2)cc1,13µM*,/,2.5µM*,2.8µM*,/,?
N#C/C(=C(/O)c1ccc2c(c1)OCO2)c1nc2cc(C(F)(F)F)ccc2s1,17µM*,/,-3%,-5%,/,-8%
COc1ccc(-c2csc(NC(=O)c3ccc(N4C(=O)CCC4=O)cc3)n2)cc1,0%,3%,-9%,-8%,0%,0%
CC1=Nc2cc([N+](=O)[O-])ccc2NC(C)(C)C1,-18%,-15%,5%,3%,-9%,12%
CSc1ccc(/C=N/NC(=O)c2ccc(C)c(C)c2)cc1,19µM*,11%,-1%,2%,-6%,6%
Cn1ccc(NC(=O)c2ccc(Cl)cc2)n1,?,/,19%,4%,/,?
Cn1nccc1C(=O)N1CCN(S(=O)(=O)c2ccc(Br)s2)CC1,-1%,/,20%,13%,/,5%
SMILES,FLuc counter,SMN2 splice up,Rab9 promoter act,NPC1 prom act,KinaseGlo FLuc,ELG1 genotox
Cc1ccc(NC(=O)Nc2ccc(Cl)c(Cl)c2)nc1,?,/,4.5µM*,?,/,?
COc1ccc(Nc2oc(-c3cccs3)nc2C#N)cc1,4.8µM*,?,3.2µM*,?,-1%,?
Cc1ccc(C(=O)O/N=C/c2ccc3c(c2)OCO3)cc1,1.2µM*,2%,10%,0%,-4%,0%
CC(C)CC1NC(=O)N(CC(=O)Nc2ccc(OC(F)F)cc2)C1=O (stereo not drawn),-2%,/,-6%,-3%,/,-2%
CCC(C(=O)NCCc1ccccc1)n1nc(C)n2c(cc3sccc32)c1=O (stereo not drawn),-11%,-3%,/,/,/,/
O=C(c1ccc2c(c1)OCO2)N1CCCCC1,/,/,/,/,2%,/
O=C(CC(c1ccco1)S(=O)(=O)c1ccccc1)c1ccc(F)cc1 (stereo not drawn),19µM*,13%,-1%,0%,-2%,1%
COc1ccc(-c2nc(-c3ccc(Br)o3)no2)cc1OC,?,14µM*,3.2µM*,?,-1%,21µM*
CCCNc1c(F)c(F)c2c(C)c3ccccc3nc2c1F,6µM*,13%,?,?,0%,?
O=C(O)CNC(=O)[C@H]1NC(C(F)(F)F)(C(F)(F)F)OC1(C(F)(F)F)C(F)(F)F,/,8%[9.22 µM],/,/,0%[7.66 µM],/
Cc1ccc(-c2nnc(SCC#CCOC(=O)c3ccco3)o2)cc1,17µM*,-2%,?,5%,15%,?
Cc1[nH]c2ccc(C(=O)OCC(=O)Nc3cccc(S(N)(=O)=O)c3)cc2c1C,17µM*,/,18%,-2%,/,4%
COc1ccccc1C(=O)NNC(=O)c1ccc(C)cc1,15µM*,/,?,26%,/,?
CCOc1ccccc1NC(=O)NCCn1c(=O)oc2ccc(C)cc21,-7%,-5%,/,/,/,/
C[C@H]1CCC(=O)N(CCSc2ccc(Br)cc2)CC1,?,/,?,10%,/,10%
COc1ccc(NC(=O)c2ccccc2Oc2ccccc2)cc1,-10%,/,1%,3%,/,5%
O=C(Nc1cccc(S(=O)(=O)N2CCCCC2)c1)c1cc(=O)[nH]c2ccccc12,/,/,/,/,/,1%
COc1ccc2oc(=N)c(C(=O)Nc3ccc(Cl)cc3)cc2c1,-10%,/,26%,?,/,1%
Cc1cc(C)nc(NC(=O)/C=C/c2ccccc2Cl)c1,3µM*,13µM*,?,?,1%,?
N=c1oc2cc(O)ccc2cc1C(=O)Nc1nc2ccccc2s1,0.19µM*,0%,3.2µM*,4µM*,-4%,6.5µM*
O=C(Nc1cccc(Cl)c1)C1COc2ccccc2O1 (stereo not drawn),?,/,12%,24%,/,8%
CSc1nc2ccc(Br)cc2[nH]1,-6%,-28%,0%,-3%,-7%,-5%
O=Cc1cn(-c2ccccc2)nc1-c1ccc(F)cc1,12µM*,/,5%,22%,/,-6%
Cc1ccc(-c2cc(-c3cccs3)[nH]n2)c(O)c1,6.7µM*,47%,3%,3%,0%,4.1µM*
CCC(C)c1ccc(Nc2ncccc2C#N)cc1 (stereo not drawn),21µM*,?,?,?,-6%,?
